Measured values: ChEMBL document CHEMBL3988442, “University of Dundee, Small-Polar-MMV Screening Library” (2021)
Hit rate of the full screen: of about 48,000 compounds, about 13,000 (27%) showed an effect of 50% or more. Some of the results follow.

test system: Wolbachia pipientis; experiment: Anti-Wolbachia Cell-Based Screen; format: functional; design: scale not given: in the data most compounds retested in dose-response had high values; settings: 5 µM

In order of falling “Percent Effect” value:
1. O=C(Cc1ccc2c(c1)OCC2)Nc1nn[nH]n1  216.7%
2. O=C(Cc1ccc2c(c1)OCC2)Nc1nc(C(F)(F)F)n[nH]1  131.9%
3. COc1ccc(CCNC(=O)NCC(O)c2cccc(F)c2)cc1 (stereo unspecified)  127.5%
4. Cc1ccc(F)c(S(=O)(=O)NCc2cccc(C(=O)N3CCCC3)c2)c1  126.7%
5. CN1CCCc2cc(CNC(=O)c3ccc(-n4cnnc4)cc3)ccc21  119.3%
6. COc1cccc(Oc2nc(C)c(C(=O)O)s2)c1OC  116.8%
7. CSCCCN(CCN1CCOCC1)Cc1ccco1  114.6%
8. Cc1ccc2cccc(Oc3nc(C)c(C(=O)O)s3)c2n1  111%
9. Cc1cc(C)n(CCCN(CCN2CCOCC2)Cc2ccco2)n1  110.7%
10. CN1CCCc2cc(CNC(=O)c3cc[n+]([O-])cc3)ccc21  106.3%
11. Cc1nc(COc2ccc(S(=O)(=O)N(C)C)cc2)sc1C  104.7%
12. O=C(Cc1ccc2c(c1)OCC2)Nc1nc[nH]n1  104.4%
13. Cc1cccc(CN2C(=O)CCC23CCN(Cc2ccoc2)CC3)n1  102.5%
14. Cc1cc(F)ccc1CNCc1cccc(C(=O)N2CCCC2)c1  100.5%
15. Cc1nc(Oc2ccccc2Cl)sc1C(=O)O  98.65%
16. O=C(NCCc1ccc(F)cc1)NCC(O)c1cccc(F)c1 (stereo unspecified)  98.05%
17. CCOCc1cncc2c1CCN(C(=O)c1cscn1)C2.O=C(O)C(F)(F)F  95.41%
18. Cc1nc(C)c(COc2ccc(S(=O)(=O)N(C)C)cc2)s1  94.55%
19. O=C(NCCc1cccs1)NCC(O)c1cccc(F)c1 (stereo unspecified)  94.53%
20. CC(C)COCCCNC(=O)NCC(O)c1cccc(F)c1 (stereo unspecified)  93.97%
21. Cc1nc(Oc2ccccc2F)sc1C(=O)O  91.89%
22. O=C(NCCc1ccccc1)NCC(O)c1cccc(F)c1 (stereo unspecified)  91.4%
23. O=C(O)C(F)(F)F.O=C(c1cscn1)N1CCc2c(COCC3CC3)cncc2C1  89.35%
24. Cc1cccc(CN2C(=O)CCC23CCN(Cc2nccn2C)CC3)n1  88.13%
25. CC(C)COCc1cncc2c1CCN(C(=O)c1cscn1)C2.O=C(O)C(F)(F)F  82.53%
26. Cc1nc(COc2ccc(N(C)S(C)(=O)=O)cc2)sc1C  78.79%
27. Cc1ccc(F)cc1S(=O)(=O)NCc1cccc(C(=O)N2CCCC2)c1  74.77%
28. CN(C)CCN1CCc2ncc(CN(C)Cc3ccco3)n2CC1  24.09%
29. Cc1ccc(C(NC(=O)CCNC(=O)c2ccoc2)C(F)(F)F)cc1 (stereo unspecified)  20.44%
30. Cc1ncsc1CN1C[C@@H]2COC[C@]2(C(=O)NC2CC(F)(F)C2)C1.O=C(O)C(F)(F)F  20.27%
31. Cc1nc(CNC(=O)Nc2ccc3c(c2)CCCN3C)sc1C  18.83%
32. Cc1cccc(CN2C(=O)CC[C@@H]3[C@H]2CCN3Cc2nccn2C)n1.O=C(O)C(F)(F)F.O=C(O)C(F)(F)F.O=C(O)C(F)(F)F  16.26%
33. O=C1C(N2CCOC3(CCCC3)C2)CCN1C1CC1 (stereo unspecified)  15.83%
34. O=C(NCC(O)c1cccc(F)c1)c1sccc1OC(F)F (stereo unspecified)  13.48%
35. CCN(CC)CCCN1CCC(NC(=O)OC(C)(C)C)CC1  13.41%
36. CN(C)S(=O)(=O)c1ccc(OCCNCCn2cccn2)cc1  11.92%
37. O=C(CC(F)(F)F)NC(c1ccc(Cl)cc1)c1ncon1 (stereo unspecified)  11.91%
38. Cc1cc(S(=O)(=O)NCc2cccc(C(=O)N3CCCC3)c2)c(C)s1  10.27%
39. Cc1nc(-c2ccc(Cl)s2)sc1C(=O)O  9.091%
40. Nc1cc2c(nn1)CCN(C(=O)Cc1ccc3c(c1)CCO3)C2  8.586%
41. O=C(NCc1cccc(F)c1)c1cccc(C(=O)N2CCCC2)n1  8.268%
42. Cc1ccc(-n2nnc(CC(=O)N3CCSCC3)c2C)cc1  7.911%
43. CN1CCCc2cc(CNC(=O)c3ccncc3)ccc21  7.884%
44. CCc1noc(CCCC(=O)Nc2cc(C(F)(F)F)c[nH]c2=O)n1  7.764%
45. Cc1nc(CCNC(=O)NCC(O)c2cccc(Cl)c2)cs1 (stereo unspecified)  5.885%
46. CN(c1ccc(C(N)=O)nn1)C1CCC1  4.967%
47. COc1c(C2CCCN2Cc2csc(C(C)C)n2)c(C)nn1C (stereo unspecified)  4.743%
48. O=C(NCCc1cccc(F)c1)NCC(O)c1cccc(F)c1 (stereo unspecified)  4.017%
49. Cc1nc(-c2ccccc2F)sc1C(=O)N1CCN(C)CC1  3.843%
50. CN1CC(=O)N(c2ccsc2)CC12CCN(Cc1nccn1C)C2 (stereo unspecified)  2.996%
51. O=C(Cc1ccc2c(c1)OCCO2)NC1CCN(CC(F)F)CC1  2.104%
52. CN(c1ccc(OCc2cnc(Cl)s2)cc1)S(C)(=O)=O  2.089%
53. O=C(c1cccc(CNS(=O)(=O)c2ccccc2F)c1)N1CCCC1  1.767%
54. CN(C)C(=O)CNC(CC(F)(F)F)c1ccc(Cl)cc1 (stereo unspecified)  1.329%
55. Cc1cc(F)ccc1S(=O)(=O)NCc1cccc(C(=O)N2CCCC2)c1  0.7357%
56. Cc1cc(C)n(CCN2CCN(C(=O)c3ccccc3Br)CC2)n1  0.6022%
57. Cc1cccc(Cn2c3c(ccc2=O)CCN(Cc2ccoc2)CC3)n1.O=C(O)C(F)(F)F.O=C(O)C(F)(F)F  0.1669%
58. Cc1nc(NC(=O)OC(C)(C)C)sc1C(=O)O  0.0995%
59. Cc1ncc(COc2ccc(N(C)S(C)(=O)=O)cc2)s1  -0.05196%
60. CN(Cc1ccccc1)c1ncccc1CNC(=O)c1ccnn1C  -0.05459%
61. Cc1ccc(CNC(=O)NC2CCN(CC(F)F)CC2)cc1  -0.1084%
62. Cc1nnc2n1CC(CNc1ncnc3ccccc13)CC2 (stereo unspecified)  -0.4612%
63. O=C(NCCN1CCOCC1)NCC(O)c1cccc(F)c1 (stereo unspecified)  -0.6049%
64. Cc1nc(CN2C[C@@H](NS(=O)(=O)N(C)C)[C@H](C(C)C)C2)cs1  -0.9733%
65. CN(Cc1nnc2n1CCC2)C(=O)Cc1ccc2c(c1)OCCO2  -1.07%
66. COCC(=O)N[C@H]1C[C@@H](Cc2cc(CN3CCOCC3)on2)C1(C)C  -1.513%
67. CCCc1cc(N2CCCC2Cn2cc(C)cn2)n2ncnc2n1 (stereo unspecified)  -1.643%
68. CC(=O)Nc1cnc(Oc2ccccc2F)nc1  -1.763%
69. OCCc1cn(CC2CCCN(Cc3nccs3)C2)nn1 (stereo unspecified)  -2.093%
70. Cc1ccc2cccc(C(=O)N3CCN(c4cccnn4)CC3)c2n1  -2.333%
71. Cn1cc(C#N)cc1C(=O)NC1(C#N)CCSCC1  -2.619%
72. Cc1cc(C)n(Cc2cccc(C(=O)NCCN3CCOCC3)c2)n1  -2.99%
73. CCn1ccc(C(=O)N2CCCN(Cc3ccccc3F)CC2)cc1=O  -3.557%
74. Cc1ccc(C(=O)NCc2ccc(N3CCNC(=O)C3)c(F)c2)cc1  -3.953%
75. O=C(Nc1ccc2ncccc2c1)C1CC(=O)N(Cc2ccccn2)C1 (stereo unspecified)  -4.026%
76. Cc1ccc(N2Cc3c(CN(C)C)nn(C)c3C2)nn1  -4.068%
77. CC(C)COCc1cncc2c1CCN(Cc1cnn(C)c1)C2.O=C(O)C(F)(F)F.O=C(O)C(F)(F)F  -4.372%
78. Cn1cnnc1C1CCN(c2nc3ccccc3o2)CC1  -4.492%
79. O=C(Cc1ccc2c(c1)CCO2)Nc1ccc(-n2cncn2)nc1  -5.052%
80. CC(C)C(=O)NS(=O)(=O)c1ccc2c(c1)N(C)CCC2  -5.146%
81. COc1ccc(OCc2sc(C3(O)CCCNCC3)nc2C)cc1.Cl (stereo unspecified)  -5.149%
82. O=C(O)C(F)(F)F.O=C(c1ccsc1)N1CCc2c(COCC3CC3)cncc2C1  -5.644%
83. CCCn1cnc2c1CN(S(=O)(=O)Cc1ccccc1)[C@H](C(=O)OC)C2  -5.674%
84. O=C(Cc1ccc2c(c1)OCO2)N[C@@H]1CCNC[C@H]1O  -5.906%
85. O=C([C@@H]1COC[C@H]2CN(CC3CCCC3)C[C@H]21)N1CCOCC1  -6.22%
86. Cc1n[nH]cc1CNC1(c2ccc(Br)cc2)CC1  -6.578%
87. O=C1CCC2(CCN(Cc3ccoc3)CC2)N1OCc1ccccc1F  -6.682%
88. CCOC(=O)CCNC(=O)c1cccc2ccc(C)nc12  -7.02%
89. CCOc1ccc(CN(C)C2CCN(c3cc(C)nn3C)C2=O)cc1 (stereo unspecified)  -7.061%
90. O=C(c1cccc(CNC/C=C/c2ccccc2)c1)N1CCCC1  -7.138%
91. OCCNC1CSCCc2ccccc21 (stereo unspecified)  -7.147%
92. O=C(CN1CCCS(=O)(=O)CC1)NCc1ccccc1F  -8.655%
93. Cc1ccc(CN(CC(=O)NCC2CCOC2)c2ccc(F)cc2)o1 (stereo unspecified)  -9.674%
94. CN1CC2(CCN(C(=O)c3ccc4c(=O)n(C)cnc4c3)C2)OC1=O (stereo unspecified)  -9.693%
95. CN(C)c1cc2c(nn1)CCN(C(=O)Cc1ccc3c(c1)CCO3)C2  -10.79%
96. COc1cccc(CNCc2c(C)nc3sc(C)cn23)c1OC  -11.36%
97. COCCN(Cc1nccs1)C(=O)c1cc(-c2ccc(C)s2)n[nH]1  -12.01%
98. Cc1noc(C)c1CNC(C)c1ccc(S(=O)(=O)N(C)C)cc1 (stereo unspecified)  -12.9%
99. CC(C)N1Cc2cccc(NCC(=O)N(C)C)c2C1  -13.34%
100. O=C(O)C(F)(F)F.O=C(c1ccco1)N1CCc2c(COCC3CC3)cncc2C1  -15.15%
101. COc1cccc(C(=O)N(C)C(C)c2c(C)n[nH]c2C)c1OC (stereo unspecified)  -15.68%
102. Cc1nc(NCCSc2nnc(C)s2)c2cccnc2n1  -15.89%
103. Cc1cc(OC(F)F)c(C(=O)NCC(O)c2cccc(F)c2)s1 (stereo unspecified)  -16.7%
104. O=C1[C@@H]2CCN(CC3CCOCC3)C[C@@H]2OCCN1c1ccccc1  -22.15%
105. CN(C)C(=O)N1C[C@@H]2CC[C@H](C1)N(C(=O)CCCn1cncn1)C2  -23.9%
106. Cc1nc(C)c(COc2ccc(N(C)S(C)(=O)=O)cc2)s1  -26.99%
